Assay results: PubChem BioAssay AID720518 (National Center for Advancing Translational Sciences (NCATS), 2013)
Records with an inconclusive call do not appear. A call without a number means that no potency is given here. The source made the active and inactive calls. Calls come from the whole dose curve.

Test: qHTS for Inhibitors of Cell Surface uPA Generation: Wild-type Protective Antigen (WT-PrAg) Counterscreen for Cherry-picked Compounds
Conditions: cells, WT protective antigen toxicity counterscreen; series mostly up to 115 µM

Compound	Potency
Cc1cccc(CCNC(=O)Cc2ccc(NC3=NC4CS(=O)(=O)CC4S3)cc2)c1 (stereo not given)	inactive
COc1cc2c(cc1OC)CN(C(=O)c1ccc(-c3ccccc3)cc1)CC2	inactive
C/C=C(/C(=C/C)c1ccc(O)cc1)c1ccc(O)cc1	inactive
O=C(O)COc1ccccc1/C=N/NC(=O)CNC(=O)c1ccco1	inactive
CC(/C=C/C1(O)C(C)CC(O)CC1(C)C)OC1OC(CO)C(O)C(O)C1O (stereo not given)	inactive
COc1ccccc1C(=O)Nc1cccc(C(=O)c2ccccc2)c1	inactive
CC1Cc2nc(SCC(=O)N3CCCC3)n(C)c(=O)c2S1 (stereo not given)	inactive
Cc1nn(CC(=O)OCC(=O)NC(C)c2ccccc2)c(C)c1[N+](=O)[O-] (stereo not given)	inactive
COC(=O)[C@H](CC(C)C)N(Cc1ccccc1)S(=O)(=O)N(Cc1ccc(OC)cc1)[C@@H](CC(C)C)C(=O)OC	inactive
CC1(C)C([N+](=O)[O-])C(c2ccc(F)cc2)NC(c2ccc(F)cc2)C1[N+](=O)[O-] (stereo not given)	inactive
CS(=O)(=O)c1ccc(Cl)c(NC(=O)COC(=O)CNC(=O)c2cccs2)c1	inactive
C[C@]12CCC(O)CC1CCC1C2CC[C@]2(C)C(c3cc(C(F)(F)F)n[nH]3)CCC12 (stereo not given in full)	inactive
COC(=O)/C(C#N)=C\c1c(OC)[nH]c2ccccc12	inactive
CCOC(=O)C(CC)n1cnc2c(nnn2-c2ccccc2)c1=O (stereo not given)	inactive
COCCCN1CC23C=CC(O2)C(C(=O)O)C3C1=O (stereo not given)	inactive
O=C(COC(=O)c1ccc2ncsc2c1)NCc1cccc(Cl)c1	inactive
COc1cccc(NC(=S)NCc2ccc3c(c2)cc(C)n3C)c1	inactive
COc1ccccc1CNC(=O)CCn1c(=O)oc2ccccc21	inactive
COc1ccc(-c2csc(NC(C)c3nc4cc(C(=O)NCCCO)ccc4n3Cc3ccc(C)cc3)n2)cc1 (stereo not given)	inactive
COc1ccc(CCNC(=O)COC(=O)CNS(=O)(=O)c2ccc(SC)c([N+](=O)[O-])c2)cc1	inactive

Compound	Potency
CCc1ccc(S(=O)(=O)NCCc2cn3cccc(C)c3n2)s1	inactive
COc1cc(NC(=O)CSc2nnc3ccc(-c4ccncc4)nn23)cc(OC)c1	inactive
Cc1ccnc(NC(=O)CCNS(=O)(=O)c2ccc(C)c(C)c2)c1	inactive
COc1ccccc1NC(=O)Cn1ncc2c1-c1ccccc1OC2	inactive
COc1ccccc1N1CCN(Cc2ccc(SC)cc2)CC1	inactive
CCOc1ccc(-n2cnc3scc(-c4ccc(OC)c(OC)c4)c3c2=O)cc1	inactive
COC(C[C@H](O)[C@H](C)[C@@H](O)COCc1ccccc1)OC	inactive
CCC1(CC)NC(=O)N(CC(=O)OCC(=O)c2cc(C)c(C)cc2C)C1=O	inactive
Cc1cc(C)cc(NC(=O)Cc2ccc(NC3=NC4CS(=O)(=O)CC4S3)cc2)c1 (stereo not given)	inactive
Cn1c(SCC(=O)NNC(=O)c2ccc(Br)cc2)nnc1-c1cccnc1	inactive
C/C(=N\NC(=O)c1ccccc1)c1c(C)[nH]n(-c2ccccc2)c1=O	inactive
Cc1cc(C)cc(S(=O)(=O)c2cn(C)c3cc(N4CCN(C)CC4)c(F)cc3c2=O)c1	inactive
Cc1ccc(C)c(S(=O)(=O)Nc2ccccc2C(=O)Nc2cc(C)on2)c1	inactive
C[C@H](CO)N1C[C@H](C)[C@@H](CN(C)C(=O)Nc2ccccc2)Oc2c(NS(=O)(=O)c3ccccc3)cccc2C1=O	inactive
COc1ccc2nc(C)cc(Nc3ccccc3O)c2c1	inactive
CC(C)Cn1cnc2c(N)nc3ccccc3c21	inactive
CCN(CC)S(=O)(=O)c1ccc(NC(=S)Nc2ccc(F)cc2)cc1	inactive
Cc1ccc(Cl)cc1NC(=O)c1ccccc1OCC(=O)N1CCOCC1	inactive
CCO[C@H]1OC(C(=O)N2CCCCCCC2)=C[C@@H](c2ccc(C(F)(F)F)cc2)[C@@H]1CCCO	inactive
O=[N+]([O-])c1cccc(-c2noc(-c3cccs3)n2)c1	inactive
